Hits are enriched below; roughly 21% of the tested compounds scored in any of these assays.
SARS PLP yeast – inhibitors of SARS-CoV papain-like protease in yeast; 0.19% of 330,000 active; Potency, µM (highest dose often 32.9 µM), most hits filed as activators; S. cerevisiae expressing SARS-CoV PLpro, growth rescue; AID 485353; note: nearly all actives have a fitted effect of over 55% in size
NS1 inh – blocks influenza NS1 protein function; 0.4% of 270,000 active; Potency, µM (highest dose often 46.1 µM); AID 2326; note: actives are rising curves; nearly all actives have a fitted effect of over 50% in size
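S. cerevisiae expressing influenza A NS1, grown in glucose, washed, then diluted 1:100 into pH 6.0 -URA galactose medium with 23 nl compound. Growth recovery read as OD600; NS1-free strain serves as control.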
Pf growth 48h – inhibits P. falciparum growth in the first generation, 48 h. 5.9% of 310,000 active. AID 504832. Potency, µM (top dose mostly 28.7 µM), hits mostly inhibitors. P. falciparum luciferase growth in erythrocytes, 48 h; active = well fitted inhibition curve with a large enough effect; inconclusive = small, poorly fitted or top-dose-only effect, or another doubt; inactive = no such curve, though single readings can be large or run the other way
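In quantitative HTS format, infected erythrocytes bearing luciferase-reporter parasites were treated for a single generation at 37 C. Luminescence after adding detection reagent served as the growth measure.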
Shiga inhibitor – Shiga toxin inhibition | 9.2% of 290,000 active | inhibition, % at 38.7 µM | Vero cells, Shiga toxin protein synthesis inhibition reporter | AID 2315; in the data active = inhibition mostly above about 28%, no sharp cut-off; inactive = mostly below about 43%
CHX counter – counter-screen hit for Shiga toxin inhibitors, cycloheximide | cell reporter, cycloheximide protein synthesis inhibition counterscreen | max response, % | 12% of 300,000 active; in the data active = max response mostly above about 13%, no sharp cut-off; inactive = mostly below about 14%; note: read at 38.3 µM for the half of the compounds with a filed dose
Pf growth 96h – inhibits malaria parasite growth, 96 h; P. falciparum luciferase reporter growth, 96 h; Potency, µM (series often up to 28.7 µM), most hits filed as inhibitors; 6.9% of 320,000 active; AID 504834; active = well fitted inhibition curve with a large enough effect; inconclusive = small, poorly fitted or top-dose-only effect, or another doubt; inactive = no such curve, though single readings can be large or run the other way
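Erythrocytes infected with luciferase-expressing P. falciparum were dispensed at 2% hematocrit and 0.05% parasitemia (final), then incubated with compounds 96 hours at 37 C in 5% CO2. Luminescence after detection reagent addition reported growth.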
Of the large screens only hits and unclear results are named; the others gave an inactive call. Unless noted, calls come from the whole dose curve.

Cc1cc(C)nc(N2CCC(C(=O)NCc3cccc(C(F)(F)F)c3)CC2)n1	Pf growth 96h 2.08µM
COc1ccccc1C1CCN(C(=O)c2cccs2)CC1	none
COc1ccc(N(C(=O)CNC(=O)c2cccs2)C(C(=O)NCC2CCCO2)c2ccc(OC)c(OC)c2)cc1 (centres undefined)	Pf growth 48h inconclusive, Pf growth 96h inconclusive
COc1cc2ccccc2cc1C(=O)NCC(c1cccs1)N(C)C (centres undefined)	Shiga inhibitor 87, CHX counter 37 (no result: NS1 inh)
COc1ccc(-c2csc(NC(=S)NC(=O)/C=C/c3ccccc3)n2)cc1Br	none
Cc1c(C(=O)Nc2c(C)n(C)n(-c3ccccc3)c2=O)oc2ccc(Cl)cc12	Pf growth 96h inconclusive
CC1(C)CCC[C@]2(C)[C@H]3Cc4cc(O)ccc4O[C@]3(C)CC[C@@H]12	none (no result: NS1 inh, Pf growth 48h, Shiga inhibitor, CHX counter, Pf growth 96h)
CCOc1ccccc1NC(=O)C(CC(C)C)NC(=O)C1CCC(C)CC1 (centres undefined)	none (no result: Pf growth 48h)
CS(=O)(=O)N(CC(=O)N1CCN(c2ccccc2F)CC1)c1cc(C(F)(F)F)ccc1Cl	Pf growth 96h 10µM (no result: Pf growth 48h)
O=C(N/N=C1/CN2CCC1CC2)c1cc2ccccc2cc1O	Pf growth 48h 13µM
CCN1C(=O)CC(c2ccccc2)CC1=O	none (no result: NS1 inh, Shiga inhibitor, CHX counter)
O=C(Cn1cnc(S(=O)(=O)N2CCOCC2)c1)Nc1ccc(OC(F)(F)F)cc1	Pf growth 96h inconclusive
CN(C)CC1CCCCC1OC(=O)/C=C/c1ccccc1 (centres undefined)	none
CSc1nc(-c2ccccc2)nc(N)c1C(C)=O	none (no result: Pf growth 48h)
CC(=O)n1nc(-c2ccco2)nc1SCc1ccccc1	CHX counter 18.9, Pf growth 96h inconclusive
CC1(c2nnc(-c3cccc(Cl)c3)o2)CC(c2ccccc2Br)=NO1 (centres undefined)	Pf growth 96h inconclusive
CCn1c(CNC(=O)c2ccccc2OC)nnc1SCC(=O)c1ccc(F)cc1	none
c1ccc(N2CC3CCc4ccccc4C3=N2)cc1 (centres undefined)	Shiga inhibitor 64, CHX counter 39
COc1ccc(/C=C/C(=O)NC2CC3CCC2C3)cc1 (centres undefined)	CHX counter 27, Pf growth 96h inconclusive (no result: Shiga inhibitor)
Cc1ccc(OCCC(=O)NNC(=O)c2ccc(Br)cc2)cc1	none (no result: NS1 inh, Pf growth 48h, Shiga inhibitor, CHX counter, Pf growth 96h)
O=C1c2ccccc2C(=O)N1CCCCN(C(=O)c1cc2ccccc2oc1=O)c1ccc(F)cc1F	Shiga inhibitor 74, CHX counter 60
CC(C)(C)c1ccc(-c2nnc(SCc3ccc(Cl)cc3)n2-c2cccc(C(F)(F)F)c2)cc1	none (no result: SARS PLP yeast, Pf growth 48h, Shiga inhibitor, CHX counter, Pf growth 96h)
CCCCCCOc1ccc(CN2CCN(C)CC2)cc1	Shiga inhibitor 134, CHX counter 41
O=C(O)CCC(=O)Nc1ccccc1Oc1ccccc1	none
CCOC(=O)c1c(C=O)c(C)n(Cc2ccccc2)c1C	none (no result: Pf growth 48h)
CCOC(=O)c1c(NC(=O)c2ccc(S(=O)(=O)N3CCOCC3)cc2)sc2c1CC(C)(C)NC2(C)C	none
CCNC(=S)N(Cc1cccs1)Cc1cc2cc(OCC)ccc2[nH]c1=O	Pf growth 48h inconclusive, Pf growth 96h inconclusive
O=Cc1ccc2ccc3cccnc3c2n1	Pf growth 96h inconclusive
COc1cccc(-n2c(CN3CCOCC3)nc3ccc([N+](=O)[O-])cc3c2=O)c1	Pf growth 48h inconclusive
Cc1cc(C)c(S(=O)(=O)Nc2ccc(OCC(=O)O)cc2)c(C)c1	NS1 inh inconclusive (no result: Pf growth 48h)
CCN(CC)CCCn1c(C)cc2c(c1=O)C(c1ccccc1)C(C#N)=C(N)O2 (centres undefined)	Pf growth 48h inconclusive, Pf growth 96h inconclusive
CCOC(=O)C(Cc1ccc(O)cc1)NC(=O)CNC(=O)C1CCCN1C(=O)OC(C)(C)C (centres undefined)	none (no result: NS1 inh)
O=C(Oc1cccc(C(=S)N2CCOCC2)c1)c1cc([N+](=O)[O-])cc([N+](=O)[O-])c1	none
CN1CCN(Cc2ccc3ccccc3c2)CC1	Pf growth 48h inconclusive, Pf growth 96h 12µM
CCC(=O)c1ccc(OCC(=O)N2CCN(S(=O)(=O)c3ccc(Cl)s3)CC2)cc1	Pf growth 48h inconclusive, Pf growth 96h 10µM (no result: NS1 inh, Shiga inhibitor, CHX counter)
Brc1ccccc1CNCCc1ccc2c(c1)OCO2	Pf growth 96h 11.7µM
CN(C)CCCN(C(=O)c1cc2ccccc2oc1=O)c1nc2ccc(F)cc2s1	CHX counter 13
O=C(N/N=C/c1ccc(COc2ccc(Br)cc2)o1)c1ccco1	Pf growth 48h inconclusive, Shiga inhibitor active
COc1ccc(CNC(=O)c2cc(=O)c3cc(C)ccc3o2)cc1	none
COC(=O)C1=C(c2c(C)noc2C)C[C@@H]2CC[C@H]1N2C(=O)N1CCC(O)(c2ccc(Cl)cc2)CC1	Pf growth 48h 6.57µM, Pf growth 96h inconclusive (no result: NS1 inh, Shiga inhibitor, CHX counter)
Cc1cccc2cc(CN(Cc3cccs3)C(=S)NCC3CCCO3)c(=O)[nH]c12 (centres undefined)	none
N/C(=N/OC(=O)c1ccccc1Cl)c1ncc([N+](=O)[O-])s1	Pf growth 48h inconclusive, Shiga inhibitor 68, CHX counter 35, Pf growth 96h inconclusive
CN(C)S(=O)(=O)c1ccc(C(=O)Nc2cc3c(cc2C(=O)O)OCCCO3)cc1	none
CCOCCCNC(=O)C(NC(=O)c1ccccc1O)c1ccc(Cl)cc1 (centres undefined)	Pf growth 96h inconclusive (no result: NS1 inh)
Cc1ccc(NC(=O)CSCC(=O)N(CCC(C)C)c2c(N)n(Cc3ccccc3)c(=O)[nH]c2=O)cc1	Pf growth 48h inconclusive (no result: NS1 inh, Shiga inhibitor, CHX counter)
COc1ccc(-c2nn(-c3ccccc3)cc2C(=O)Nc2nccs2)cc1	SARS PLP yeast inconclusive, Pf growth 48h inconclusive
Cc1onc(-c2ccccc2Cl)c1C(=O)OCC(=O)N1CCCCC1	none (no result: NS1 inh, Pf growth 48h, Shiga inhibitor, CHX counter, Pf growth 96h)
COc1cc(/C=N/NC(=O)COc2cc(C)cc(C)c2)ccc1OS(=O)(=O)c1ccc(C)cc1	NS1 inh inconclusive
Cc1ccc(C(=O)Nc2cc3c(oc2=O)CCCC3=O)cc1	Shiga inhibitor 74.9, CHX counter 44.5
N#Cc1c(SCC(=O)Nc2nncs2)sc2c(O)cc(=O)[nH]c12	NS1 inh inconclusive, Pf growth 96h inconclusive
COc1cccc(/C=N\NC(=O)c2ccc(Cn3cc(Br)c([N+](=O)[O-])n3)o2)c1O	Pf growth 48h inconclusive, Shiga inhibitor 56, CHX counter 44, Pf growth 96h inconclusive
NC(=S)Nc1nccc(-c2cccs2)n1	Shiga inhibitor 60.9, CHX counter 40.8 (no result: NS1 inh)
COCCn1c(SCc2c(F)cccc2Cl)nc2c1c(=O)[nH]c(=O)n2C	none
Cc1ccnc(N2CCC(C(=O)NCc3ccccc3F)CC2)n1	Pf growth 96h inconclusive
O=c1c2cc([N+](=O)[O-])ccc2nc(CN2CCN(c3ccccn3)CC2)n1-c1ccccc1F	Pf growth 96h 13.1µM
O=C(CSc1ccc(-c2ccco2)nn1)c1ccccc1	Shiga inhibitor 31.6, CHX counter 23.5, Pf growth 96h inconclusive
O=C(c1cn(Cc2ccccc2)nc1-c1ccc(Cl)cc1)N1CCN(c2ccccn2)CC1	Pf growth 48h 13µM, Pf growth 96h 9.3µM (no result: NS1 inh, Shiga inhibitor, CHX counter)
CN1C[C@H](C(=O)N[C@]2(C)O[C@@]3(O)[C@@H]4CCCN4C(=O)[C@H](Cc4ccccc4)N3C2=O)CC2c3cccc4[nH]cc(c34)C[C@H]21 (some centres undefined)	Pf growth 48h 1.9µM, Pf growth 96h 1.3µM (no result: SARS PLP yeast, NS1 inh, Shiga inhibitor, CHX counter)
